For some of these results: Potency and affinity values are given separately.
Assays:
Set-up in all cases: scale not given: direction of the effect not stated beside the values
[1] = biological target: Protein translocase subunit SecA (Escherichia coli (strain K12)) (UniProt P10408); test: Assay to Identify E. coli SecA ATPase Inhibitors; type: functional; details: 30 µM
[2] = biological target: T1, Ubiquitin-activating enzyme e1, putative (Leishmania donovani (strain BPK282A1)) (UniProt E9BSI1); test: Leishmania donovani Ubiquitin Activating Enzyme (LdE1); type: functional; details: 30 µM
T1 sequence (whole entry): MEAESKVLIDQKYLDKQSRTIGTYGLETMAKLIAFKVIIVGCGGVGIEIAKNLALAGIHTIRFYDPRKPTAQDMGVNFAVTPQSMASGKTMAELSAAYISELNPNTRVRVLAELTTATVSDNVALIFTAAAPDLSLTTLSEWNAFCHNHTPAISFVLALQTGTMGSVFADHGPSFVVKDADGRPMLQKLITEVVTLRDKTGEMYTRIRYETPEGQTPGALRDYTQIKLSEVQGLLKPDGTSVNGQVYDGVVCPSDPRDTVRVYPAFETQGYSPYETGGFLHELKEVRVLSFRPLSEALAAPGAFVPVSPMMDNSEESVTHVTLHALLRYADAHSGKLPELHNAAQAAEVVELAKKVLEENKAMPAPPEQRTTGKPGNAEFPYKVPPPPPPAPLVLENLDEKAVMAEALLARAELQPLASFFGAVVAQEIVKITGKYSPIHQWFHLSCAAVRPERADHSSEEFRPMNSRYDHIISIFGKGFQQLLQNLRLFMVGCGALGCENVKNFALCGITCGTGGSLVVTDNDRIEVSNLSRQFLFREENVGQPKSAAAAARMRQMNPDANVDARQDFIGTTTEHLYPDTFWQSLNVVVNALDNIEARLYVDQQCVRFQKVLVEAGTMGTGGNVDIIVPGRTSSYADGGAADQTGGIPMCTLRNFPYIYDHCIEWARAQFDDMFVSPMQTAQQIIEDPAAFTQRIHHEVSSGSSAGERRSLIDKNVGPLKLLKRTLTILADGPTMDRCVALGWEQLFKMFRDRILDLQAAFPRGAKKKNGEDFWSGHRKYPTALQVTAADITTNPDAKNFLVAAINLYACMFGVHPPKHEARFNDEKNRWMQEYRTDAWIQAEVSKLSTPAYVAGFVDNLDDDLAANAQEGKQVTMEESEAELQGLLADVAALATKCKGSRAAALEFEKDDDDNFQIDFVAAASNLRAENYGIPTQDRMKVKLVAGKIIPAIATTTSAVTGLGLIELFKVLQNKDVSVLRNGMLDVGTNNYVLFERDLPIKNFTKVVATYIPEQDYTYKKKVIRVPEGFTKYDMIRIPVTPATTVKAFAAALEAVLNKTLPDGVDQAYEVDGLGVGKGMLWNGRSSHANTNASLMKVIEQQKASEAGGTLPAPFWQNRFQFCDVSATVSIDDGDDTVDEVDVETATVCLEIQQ

[3] = biological target: AMP-activated protein kinase, AMPK (Homo sapiens) (UniProt P54646+O43741+P54619+Q9UGJ0+Q9Y478+Q13131+Q9UGI9); test: AMP-dependent Kinase enzyme assay. An in vitro enzyme assay that detects ADP turnover that is directly proportional to AMPK activity. This uses naive AMPK that is activated during the assay with MK-8722; type: functional; details: 30 µM
[4] = biological target: Sialic acid-binding Ig-like lectin 9 (Homo sapiens) (UniProt Q9Y336); test: Hs-Siglec9 ALPHAscreen SOP 20170721; details: 10 µM
Chain of Sialic acid-binding Ig-like lectin 9 (Homo sapiens) (Q9Y336 whole entry): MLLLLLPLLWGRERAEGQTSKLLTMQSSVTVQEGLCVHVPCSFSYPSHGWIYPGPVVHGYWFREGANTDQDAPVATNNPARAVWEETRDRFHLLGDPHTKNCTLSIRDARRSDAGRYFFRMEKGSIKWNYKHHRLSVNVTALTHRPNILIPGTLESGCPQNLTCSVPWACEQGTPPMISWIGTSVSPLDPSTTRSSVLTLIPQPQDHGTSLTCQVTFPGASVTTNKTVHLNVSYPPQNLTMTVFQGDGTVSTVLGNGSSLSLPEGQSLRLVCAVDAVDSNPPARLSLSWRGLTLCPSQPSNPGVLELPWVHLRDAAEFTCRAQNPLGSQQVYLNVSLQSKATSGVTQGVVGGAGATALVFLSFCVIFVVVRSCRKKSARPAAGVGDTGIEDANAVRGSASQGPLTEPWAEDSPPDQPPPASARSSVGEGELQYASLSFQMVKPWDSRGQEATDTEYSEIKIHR

Trypanosoma cruzi = test: Trypanosoma cruzi phosphomannomutase and mannose-1-phosphate guanylyltransferase assay; type: functional; details: 10 µM
[5] = biological target: T2, Arginase-2, mitochondrial (Homo sapiens) (UniProt P78540); test: in vitro enzyme assay to detect the production of urea directly proportional to the activity of Arginase II; type: functional; details: 33.3 µM; also: in the data most compounds retested in dose-response had high values
T2 sequence (whole entry): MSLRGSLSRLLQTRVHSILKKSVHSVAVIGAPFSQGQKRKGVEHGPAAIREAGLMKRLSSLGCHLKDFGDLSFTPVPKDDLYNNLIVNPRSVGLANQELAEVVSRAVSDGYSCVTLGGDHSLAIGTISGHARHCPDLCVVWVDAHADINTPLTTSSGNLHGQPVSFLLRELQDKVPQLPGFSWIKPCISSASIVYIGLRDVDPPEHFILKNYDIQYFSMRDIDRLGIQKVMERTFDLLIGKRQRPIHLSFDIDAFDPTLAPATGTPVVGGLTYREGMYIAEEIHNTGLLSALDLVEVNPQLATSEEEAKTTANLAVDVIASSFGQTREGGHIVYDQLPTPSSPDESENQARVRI

[6] = biological target: T3, Proteasome subunit beta (Trypanosoma cruzi) (UniProt O96673); test: Trypanosoma cruzi proteasome chymotrypsin-like activity (TcProtChymo) assay.; also: in the data most compounds retested in dose-response had high values; type: functional; details: 9.37 µM
T3 sequence (whole entry): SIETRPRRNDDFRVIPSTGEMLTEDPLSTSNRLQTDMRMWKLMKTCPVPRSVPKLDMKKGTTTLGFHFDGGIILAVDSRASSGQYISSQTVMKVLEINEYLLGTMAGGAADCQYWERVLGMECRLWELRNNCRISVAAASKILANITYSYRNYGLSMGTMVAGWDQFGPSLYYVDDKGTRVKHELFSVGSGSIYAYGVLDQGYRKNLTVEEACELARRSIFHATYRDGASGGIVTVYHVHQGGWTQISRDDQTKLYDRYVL

Homo sapiens = organism: Homo sapiens; test: To identify inhibition of the IFN signalling (Jak-Stat) pathway via expression of an eGFP reporter gene under the control of an IFN-stimulated response element (ISRE) containing MxA promoter.; type: functional; details: 30 µM
[7] = biological target: T4, Tyrosyl-tRNA synthetase, putative (Trypanosoma cruzi (strain CL Brener)) (UniProt Q4DSP6); test: Trypanosoma cruzi tyrosyl tRNA synthetase (TcYRS) _High Tyrosine SOP; type: functional; details: 30 µM; also: in the data most compounds retested in dose-response had high values
T4 sequence (whole entry): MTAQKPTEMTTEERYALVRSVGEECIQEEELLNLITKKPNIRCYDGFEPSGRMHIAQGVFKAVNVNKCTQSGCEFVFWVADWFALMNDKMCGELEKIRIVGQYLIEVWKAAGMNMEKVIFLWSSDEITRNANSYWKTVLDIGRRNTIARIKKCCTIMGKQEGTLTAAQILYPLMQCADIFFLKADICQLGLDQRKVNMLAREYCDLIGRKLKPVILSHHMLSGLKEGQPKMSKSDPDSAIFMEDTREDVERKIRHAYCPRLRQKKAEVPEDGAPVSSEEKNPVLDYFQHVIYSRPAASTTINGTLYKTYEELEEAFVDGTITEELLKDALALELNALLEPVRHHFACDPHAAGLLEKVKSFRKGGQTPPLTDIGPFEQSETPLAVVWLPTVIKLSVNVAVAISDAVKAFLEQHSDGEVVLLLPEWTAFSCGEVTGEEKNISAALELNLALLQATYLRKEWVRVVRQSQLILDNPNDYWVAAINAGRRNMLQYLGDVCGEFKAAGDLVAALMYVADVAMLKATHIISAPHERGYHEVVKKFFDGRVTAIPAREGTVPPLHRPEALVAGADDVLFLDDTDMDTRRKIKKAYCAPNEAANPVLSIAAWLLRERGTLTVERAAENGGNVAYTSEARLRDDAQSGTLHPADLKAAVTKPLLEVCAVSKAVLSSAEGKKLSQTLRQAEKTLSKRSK

[8] = biological target: T4, Tyrosyl-tRNA synthetase, putative (Trypanosoma cruzi (strain CL Brener)); test: Trypanosoma cruzi tyrosyl tRNA synthetase (TcYRS) SOP; type: functional; details: 30 µM
[9] = biological target: Chromo domain-containing protein 1 (Saccharomyces cerevisiae (strain ATCC 204508 / S288c) (Baker's yeast)) (UniProt P32657); test: ScCHD-1 Enzyme Inhibition Assay; type: functional; details: 30 µM; also: in the data most compounds retested in dose-response had high values
Chain of Chromo domain-containing protein 1 (Saccharomyces cerevisiae (strain ATCC 204508 / S288c) (Baker's yeast)) (P32657 whole entry, the tested form may be a part): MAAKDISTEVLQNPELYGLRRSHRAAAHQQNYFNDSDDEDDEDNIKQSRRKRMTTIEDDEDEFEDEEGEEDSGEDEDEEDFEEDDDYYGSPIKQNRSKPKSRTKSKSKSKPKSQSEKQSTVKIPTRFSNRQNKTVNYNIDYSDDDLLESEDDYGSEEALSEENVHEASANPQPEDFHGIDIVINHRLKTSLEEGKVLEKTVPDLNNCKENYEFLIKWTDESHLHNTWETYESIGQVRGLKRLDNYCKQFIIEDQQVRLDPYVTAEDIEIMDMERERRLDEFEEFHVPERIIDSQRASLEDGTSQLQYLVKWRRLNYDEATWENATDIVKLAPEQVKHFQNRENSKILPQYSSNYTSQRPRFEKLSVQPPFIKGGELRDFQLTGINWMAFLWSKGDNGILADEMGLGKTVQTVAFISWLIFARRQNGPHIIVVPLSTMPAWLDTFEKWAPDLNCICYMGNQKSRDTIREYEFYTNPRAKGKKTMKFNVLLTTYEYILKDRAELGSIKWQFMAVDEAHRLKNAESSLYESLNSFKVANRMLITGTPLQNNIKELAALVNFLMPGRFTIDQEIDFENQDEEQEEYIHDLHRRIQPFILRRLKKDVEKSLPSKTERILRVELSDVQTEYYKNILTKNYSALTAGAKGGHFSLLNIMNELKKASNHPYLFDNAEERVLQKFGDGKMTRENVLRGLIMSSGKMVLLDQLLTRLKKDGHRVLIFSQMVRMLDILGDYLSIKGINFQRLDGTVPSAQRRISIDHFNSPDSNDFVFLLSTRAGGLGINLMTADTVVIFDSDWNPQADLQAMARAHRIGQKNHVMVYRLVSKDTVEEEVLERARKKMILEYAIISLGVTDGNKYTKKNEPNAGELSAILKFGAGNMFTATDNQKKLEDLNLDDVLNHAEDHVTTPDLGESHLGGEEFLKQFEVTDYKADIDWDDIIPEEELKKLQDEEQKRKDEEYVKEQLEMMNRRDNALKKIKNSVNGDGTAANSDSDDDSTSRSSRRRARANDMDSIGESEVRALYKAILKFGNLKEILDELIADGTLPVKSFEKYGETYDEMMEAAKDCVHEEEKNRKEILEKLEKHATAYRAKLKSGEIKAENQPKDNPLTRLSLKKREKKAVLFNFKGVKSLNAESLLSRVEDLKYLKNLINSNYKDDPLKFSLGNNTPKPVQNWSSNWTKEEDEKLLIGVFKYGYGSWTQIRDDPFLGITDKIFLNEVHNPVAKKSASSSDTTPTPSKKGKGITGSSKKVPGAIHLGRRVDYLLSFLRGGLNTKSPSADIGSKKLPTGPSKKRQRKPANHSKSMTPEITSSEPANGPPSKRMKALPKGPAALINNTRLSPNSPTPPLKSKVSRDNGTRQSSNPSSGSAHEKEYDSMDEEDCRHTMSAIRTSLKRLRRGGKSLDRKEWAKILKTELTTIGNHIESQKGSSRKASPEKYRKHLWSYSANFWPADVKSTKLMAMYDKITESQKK

Chain of Protein translocase subunit SecA (Escherichia coli (strain K12)) (P10408 whole entry): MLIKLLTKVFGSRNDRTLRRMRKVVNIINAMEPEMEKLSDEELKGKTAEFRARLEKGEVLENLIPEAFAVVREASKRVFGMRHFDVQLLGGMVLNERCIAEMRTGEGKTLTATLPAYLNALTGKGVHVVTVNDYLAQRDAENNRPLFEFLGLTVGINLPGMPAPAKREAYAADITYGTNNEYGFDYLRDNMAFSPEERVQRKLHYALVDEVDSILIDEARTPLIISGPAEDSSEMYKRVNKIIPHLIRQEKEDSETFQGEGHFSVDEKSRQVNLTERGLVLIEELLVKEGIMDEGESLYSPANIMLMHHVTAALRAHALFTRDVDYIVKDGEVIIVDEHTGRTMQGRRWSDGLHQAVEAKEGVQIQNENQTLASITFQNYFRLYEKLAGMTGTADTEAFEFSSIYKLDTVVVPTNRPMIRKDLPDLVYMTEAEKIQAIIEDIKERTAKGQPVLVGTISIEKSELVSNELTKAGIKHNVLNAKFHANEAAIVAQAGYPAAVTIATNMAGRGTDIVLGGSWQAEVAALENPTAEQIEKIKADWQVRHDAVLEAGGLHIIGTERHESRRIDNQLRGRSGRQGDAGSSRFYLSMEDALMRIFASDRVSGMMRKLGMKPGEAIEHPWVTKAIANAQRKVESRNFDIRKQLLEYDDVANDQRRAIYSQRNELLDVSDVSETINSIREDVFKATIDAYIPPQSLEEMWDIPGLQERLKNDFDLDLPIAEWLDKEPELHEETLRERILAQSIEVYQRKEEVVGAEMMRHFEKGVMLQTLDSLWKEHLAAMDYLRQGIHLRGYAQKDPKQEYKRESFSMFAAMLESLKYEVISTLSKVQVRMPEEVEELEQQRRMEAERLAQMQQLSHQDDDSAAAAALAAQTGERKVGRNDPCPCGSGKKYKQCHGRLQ

SMILES	Percent Effect [1]	Percent Effect [2]	Percent Effect [3]	Percent Effect [4]	Percent Effect (Trypanosoma cruzi)	Percent Effect [5]	Percent Effect [6]	Percent Effect (Homo sapiens)	Percent Effect [7]	Percent Effect [8]	Percent Effect [9]
CS(=O)(=O)N1CCCC12CCCN(S(=O)(=O)c1cc(F)cc(F)c1)C2 (stereo unspecified)	-5.6%	-8.11%	3.16%	-10%	-3.23%	-2.23%	10%	14.4%	0%	-1.24%	-0.985%
CCCc1noc(CN(C)C(=O)C2COc3ccccc3C2)n1 (stereo unspecified)	-2.56%	7.79%	-0.0483%	4.75%	-3.25%	-30.3%	14.1%	-15.6%	5.38%	16.1%	-3.26%
CC(C(=O)Nc1cccc(N2CCCCC2)c1)n1cncn1 (stereo unspecified)	-7.36%	13.5%	-9.41%	28.7%	3.11%	-3.61%	10.3%	0.641%	5.42%	23.5%	-10.9%
CO[C@@H]1CC[C@H]2[C@H]1OCCN2C(=O)C1=CCCC1	-3.13%	10.4%	-1.31%	-0.155%	-4.83%	16.1%	7.49%	-1.44%	-2.12%	14.1%	-6.88%
CCn1nc(C)c2nc(C(C)C)nc(N3CCCCC3)c21	-3.55%	2.6%	1.61%	3.47%	-5.8%	-9.65%	1.5%	5.04%	3.23%	6.17%	-0.27%
Cc1ccc(NC(=O)Cn2cc(I)cn2)cc1	-4.63%	-4.17%	-12.3%	3.22%	-2.82%	-1.32%	6.32%	28.2%	-4.21%	-7.69%	3.77%
COC(=O)c1cccc(OCCn2nc(-c3cccs3)oc2=O)c1	-3.91%	-5.41%	-4.63%	7.61%	-4.36%	-3.14%	1.44%	22.8%	-16.8%	-6.1%	3.23%
O=C(c1cccc(Cl)c1)N1CCCn2c(CN3CCCCC3)nnc2C1	-9.25%	8%	-3.61%	1.72%	-6.3%	-2.1%	0.441%	10.4%	4.25%	3.85%	-2.51%
CN(C(=O)Cc1ccc2c(c1)OCCO2)C1CCCC1	3.58%	10.5%	1.6%	-8.7%	-3.8%	-7.1%	3.55%	14.1%	3.19%	10.4%	-0.571%
CNC(=O)Nc1cc(-c2ccc(Br)cc2)nn1CCO	-6.67%	10.5%	0.242%	1.93%	5.94%	-16.6%	3.16%	-5.7%	4.25%	2.6%	-2.66%
Cc1nc(CN2C[C@@H]3CN(C(=O)c4cnccn4)C[C@@H]3C2)cs1	-1.57%	5.48%	0.106%	5.75%	-1.79%	-2.79%	7.45%	7.67%	5.21%	16.1%	-3.57%

— ChEMBL document CHEMBL3988442, “University of Dundee, Small-Polar-MMV Screening Library” (2021)
